Data taken from PubChem BioAssay AID1259249 (Broad Institute, 2017).
“And” between values parts separate entries of the source, which are not always exact repeats. Equal values may be shown once. Screen size: about 86,000 compounds; about 220 (0.26%) were called active.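 Rule for the calls: active = mean growth activity at or below -80% and every replicate also at or below -80%; inconclusive = mean at or below -80% but some replicate above -80%; inactive = mean growth activity above -80%.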 The entries come from a sample that favours actives as a whole.

assay: C. difficile growth inhibitors, primary screen, HTS (AID 1259249); details: Clostridium difficile clinical isolate growth, OD600, 24 h; stronger effect = lower value; screened at 16 µg/mL (by protocol);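 note: 0% = DMSO wells and -100% = levofloxacin 16 µg/mL wells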

| SMILES | growth activity, negative = inhibition |
| --- | --- |
| C[C@@H]1CCCCO[C@H](CN(C)Cc2ccc(C(F)(F)F)cc2)[C@H](C)CN([C@@H](C)CO)C(=O)c2cc(N(C)C)ccc2O1 | 3.85% (inactive) |
| C[C@@H]1CN([C@@H](C)CO)C(=O)c2cc(-c3cccnc3)cnc2O[C@@H]1CN(C)C(=O)C1CC1 | 4.12% (inactive) |
| COc1cccc(NC(=O)N(C)C[C@H]2Oc3cc(/C=C/c4ccccc4)ccc3S(=O)(=O)N([C@H](C)CO)C[C@@H]2C)c1 | 5.84% (inactive) |
| CCCNC(=O)N1CC2(CCN(Cc3ccc(F)cc3)CC2)c2c([nH]c3cc(OC)ccc23)[C@@H]1CO | -2.16% (inactive) |
| O=C(Nc1ccc(F)cc1)N1C[C@@H]2[C@H](c3ccccc31)[C@H](CO)N2Cc1ccccc1 | 3.9% (inactive) |
| O=C(C[C@@H]1CC[C@H]2[C@@H](COC[C@@H](O)CN2C(=O)Nc2ccc(Cl)cc2)O1)NC1Cc2ccccc2C1 | 2% (inactive) and 46.4% (inactive) |
| CN(C)CC(=O)N[C@H]1CC[C@H](CCNC(=O)C2CCCCC2)O[C@H]1CO | -2.36% (inactive) |
| C[C@@H]1CCCCO[C@@H](CN(C)C(=O)NC2CCCCC2)[C@H](C)CN([C@H](C)CO)C(=O)c2cc(NC(=O)Nc3cccc4ccccc34)ccc2O1 | 2.69% (inactive) |
| C[C@@H]1CN([C@@H](C)CO)S(=O)(=O)c2ccc(/C=C/c3ccccc3)cc2O[C@H]1CN(C)C(=O)Nc1cc(F)ccc1F | 4.39% (inactive) |
| O=C(C1CCOCC1)N1CC(=O)N2[C@H](CO)[C@H](c3ccc(C#Cc4cccc(F)c4)cc3)[C@H]2C1 | -20.7% (inactive) |
| C[C@@H]1CCCCO[C@@H](CN(C)C(=O)CCC(F)(F)F)[C@H](C)CN([C@@H](C)CO)C(=O)c2cc(NC(=O)CCCN(C)C)ccc2O1 | 2.21% (inactive) |
| CO[C@H]1CN(C)C(=O)c2ccc(NC(=O)c3cnccn3)cc2OC[C@H](C)N(C)C[C@@H]1C | 4.99% (inactive) |
| O=C(N[C@@H]1CC[C@@H](CC(=O)N2CCc3ccccc3C2)O[C@H]1CO)C1CC1 | -3.47% (inactive) |
| CN1C(=O)c2cc(NC(=O)c3cnccn3)ccc2OC[C@H]2O[C@@H](CC(=O)NCC3CCCCC3)CC[C@@H]21 | 0.457% (inactive) |
| COc1ccccc1C(=O)N1C[C@H]2[C@@H](c3ccccc31)[C@H](CO)N2C(=O)C1CC1 | -5.43% (inactive) |
| COc1ccccc1C#Cc1ccc2c(c1)O[C@H](CN(C)Cc1cccnc1)[C@@H](C)CN([C@H](C)CO)S2(=O)=O | 2.69% (inactive) |
| COc1ccc2c3c([nH]c2c1)[C@@H](CO)N(C(C)=O)CC31CN(C(=O)Nc2ccc(F)cc2)C1 | 1.62% (inactive) |
| CCCNC(=O)N1CC2(C1)[C@H](c1ccccc1)[C@@H](CO)N2Cc1cccc(Cl)c1 | 17% (inactive) |
| COc1cccc(NC(=O)N[C@H]2C=C[C@H](CC(=O)NCc3ccccn3)O[C@@H]2CO)c1 | 6.26% (inactive) |
| COc1cc(C(=O)NC2CCN(C)CC2)ccc1Nc1ncc2c(n1)N(C1CCC(O)CC1)CCC(=O)N2C (centres undefined) | -0.491% (inactive) |
| Cc1ccccc1S(=O)(=O)N1C[C@@H]2N[C@H](C1)C2c1ccc(-c2cccc(C(=O)N(C)C)c2)cc1 (some centres undefined) | 4.24% (inactive) |
| COC(=O)[C@@H]1[C@@H](CO)[C@@H]2Cn3c(ccc(-c4ccc(OC)cc4)c3=O)[C@@H]2N1S(C)(=O)=O | -4.77% (inactive) |
| CN1c2ccc(-c3cccc(F)c3)cc2[C@H]2[C@H](CCN2C(=O)c2cccc(F)c2)[C@H]1CO | -1.71% (inactive) |
| C/C=C/c1ccccc1[C@H]1[C@@H](C#N)N(C(C)=O)[C@@H]1CO | -2.31% (inactive) |
| CCS(=O)(=O)N1CC(=O)N2[C@H](CO)[C@@H](c3ccc(C#Cc4cccc(F)c4)cc3)[C@@H]2C1 | -11.9% (inactive) |
| C[C@@H]1CCCCO[C@@H](CN(C)C(=O)Nc2ccc3c(c2)OCO3)[C@H](C)CN([C@H](C)CO)C(=O)c2cc(NC(=O)CCCN(C)C)ccc2O1 | 5.23% (inactive) |
| O=C(NCC1CC1)[C@@H]1[C@@H](CO)[C@@H]2Cn3c(ccc(-c4ccccc4)c3=O)[C@H]1N2Cc1nccs1 | -2.44% (inactive) |

| SMILES | growth activity, negative = inhibition |
| --- | --- |
| CC=Cc1ccc2n(c1=O)C[C@H]1[C@H](CO)[C@@H](C(=O)NC3CCCC3)N(Cc3cccnc3)[C@@H]21 (mixture of isomers) | 1.31% (inactive) |
| O=C(c1cccc(F)c1)N1CC[C@@H]2[C@H](CO)Nc3ccc(C#Cc4ccccc4)cc3[C@@H]21 | 0.292% (inactive) |
| N[C@@H]1CC[C@H](CCn2cc(C3CC3)nn2)O[C@@H]1CO | 5.59% (inactive) |
| O=C(C1CCCC1)N1CC(=O)N2[C@H](C1)[C@@H](c1ccc(-c3ccccc3F)cc1)[C@@H]2CO | 2.69% (inactive) |
| N#C[C@H]1[C@@H](c2ccccc2C2=CCCC2)[C@H](CO)N1C(=O)c1cccc(F)c1 | -5.69% (inactive) |
| CO[C@@H]1CN(C)C(=O)c2cc(NC(=O)C3CCCC3)ccc2OC[C@@H](C)N(Cc2ccc(F)cc2)C[C@H]1C | 7.43% (inactive) |
| CN1C(=O)c2cc(NC(=O)C3CC3)ccc2OC[C@H]2O[C@H](CC(=O)O)CC[C@H]21 | 3.37% (inactive) |
| CCCNC(=O)C[C@H]1CC[C@H]2[C@@H](COC[C@@H](O)CN2C(=O)Nc2ccc(Cl)c(Cl)c2)O1 | -102% (active) and -6.65% (inactive) |
| CCCNC(=O)N1[C@H](CO)[C@@H]2c3ccccc3N(C(=O)C3CC3)C[C@@H]21 | 1.07% (inactive) |
| COCc1cn(CC[C@@H]2CC[C@@H](NC(=O)Nc3ccc(C(F)(F)F)cc3)[C@H](CO)O2)nn1 | 1.56% (inactive) |
| O=C(C[C@H]1CC[C@H]2[C@@H](COC[C@@H](O)CN2C(=O)Nc2ccc(C(F)(F)F)cc2)O1)NC1Cc2ccccc2C1 | -97.2% (active) and 27.2% (inactive) |
| COc1ccc(C#Cc2cccc(-c3nc(C(=O)O)cc4c3[C@@H](CCO)N(S(=O)C(C)(C)C)C4)c2)cc1OC (some centres undefined) | -2.07% (inactive) |
| O=C(c1cnccn1)N1CC2(C1)[C@H](c1ccccc1)[C@H](CO)N2C(=O)c1ccccc1 | -0.792% (inactive) |
| CC(=O)N1CC[C@@H]2[C@H](CO)Nc3ccc(C#Cc4ccccc4F)cc3[C@@H]21 | -13.8% (inactive) |
| CO[C@@H]1CN(C)C(=O)c2ccc(NC(=O)C3CC3)cc2OC[C@H](C)N(C(C)=O)C[C@H]1C | 0.555% (inactive) |
| CCCC(=O)Nc1ccc2c(c1)C(=O)N(C)[C@H]1CC[C@@H](CC(=O)NCC(F)(F)F)O[C@@H]1CO2 | 4.45% (inactive) |
| C[C@H]1CN([C@@H](C)CO)C(=O)c2cc(C#CC3CCCCC3)cnc2O[C@@H]1CN(C)C(=O)Cc1ccccn1 | -14% (inactive) |
| CCCNC(=O)C[C@H]1CC[C@H]2[C@@H](COC[C@H](O)CN2C(=O)CC)O1 | 7.43% (inactive) and 9.67% (inactive) |
| CO[C@@H]1CN(C)C(=O)c2ccc(NS(=O)(=O)c3ccc(Cl)cc3)cc2OC[C@@H](C)N(C)C[C@@H]1C | -1.74% (inactive) |
| COc1cccc(S(=O)(=O)N(C)C[C@@H]2Oc3ncc(-c4cccc(C(=O)N(C)C)c4)cc3C(=O)N([C@H](C)CO)C[C@H]2C)c1 | -3.2% (inactive) |
| C[C@@H]1CN([C@@H](C)CO)C(=O)Cc2cc(NC(=O)Nc3ccc(C(F)(F)F)cc3)ccc2O[C@H]1CN(C)Cc1ccc(C(=O)O)cc1 | 4.68% (inactive) |
| CCCNC(=O)N1CC2(C1)[C@@H](c1ccccc1)[C@@H](CO)N2C(=O)CC1CC1 | -0.374% (inactive) |
| Cc1noc(C)c1NC(=O)N(C)C[C@H]1OCCCC[C@@H](C)Oc2ccc(NS(=O)(=O)c3ccc(Cl)cc3)cc2C(=O)N([C@@H](C)CO)C[C@H]1C | -9.03% (inactive) |
| COc1cccc(NC(=O)N2C[C@@H](O)COC[C@@H]3O[C@@H](CC(=O)NC4CCC4)CC[C@H]32)c1 | 5.76% (inactive) |
| C/C=C/c1ccc([C@H]2[C@H](CO)N(C(=O)CN(C)C)C23CN(C(=O)C2CC2)C3)cc1 | -0.638% (inactive) |
| C[C@@H]1CN([C@@H](C)CO)C(=O)c2cc(NS(=O)(=O)c3cn(C)cn3)ccc2O[C@@H](C)CCCCO[C@H]1CN(C)S(=O)(=O)c1cccs1 | 1.84% (inactive) |
| C/C=C/c1ccc([C@@H]2[C@H](CO)N(C(=O)c3cnccn3)C23CN(C(C)=O)C3)cc1 | 2.93% (inactive) |

| SMILES | growth activity, negative = inhibition |
| --- | --- |
| CN(C)CC(=O)N[C@@H]1CC[C@H](CC(=O)NCc2ccc(Cl)cc2)O[C@H]1CO | 3.53% (inactive) |
| Cc1nc(N2[C@H](CO)[C@H](c3ccccc3)[C@H]2CNCC2CCC2)sc1C | 8.18% (inactive) |
| O=C(c1cccc(F)c1)N1CC[C@@H]2[C@H](CO)Nc3ccc(-c4ccccc4)cc3[C@@H]21 | 6.91% (inactive) |
| COc1ccc(CN(C)C[C@H]2OCc3cn(nn3)CCCC(=O)N([C@@H](C)CO)C[C@@H]2C)cc1 | -0.425% (inactive) |
| CCCNC(=O)C[C@@H]1CC[C@H]2[C@@H](COC[C@H](O)CN2C(=O)Nc2ccc(Cl)c(Cl)c2)O1 | -57.2% (inactive) and -25.4% (inactive) |
| COc1ccc2c3c([nH]c2c1)[C@H](CO)N(Cc1nccs1)CC31CCN(C(=O)C2CCC2)CC1 | -4.33% (inactive) |
| COc1ccc(S(=O)(=O)NC[C@@H]2CC[C@@H]3[C@@H](CN3Cc3cc(F)ccc3F)O2)cc1 | -8.36% (inactive) |
| COc1ccc2c3c([nH]c2c1)[C@@H](CO)N(Cc1nccs1)CC31CCN(C(=O)C2CCCC2)CC1 | 1.43% (inactive) |
| CN1c2ccc(Br)cc2[C@@H]2[C@@H](CCN2S(=O)(=O)c2ccc(F)cc2)[C@@H]1CO | 67.3% (inactive) |
| CCCC(=O)Nc1ccc2c(c1)OC[C@H](C)N(Cc1ccc(F)cc1)C[C@H](C)[C@H](OC)CN(C)C2=O | -2.55% (inactive) |
| COC(=O)C[C@H]1C[C@H]2c3cc(NC(=O)Nc4ccccc4F)ccc3O[C@H]2[C@H](CO)O1 | 2.15% (inactive) |
| O=C(C[C@H]1CC[C@@H]2[C@H](COC[C@@H](O)CN2C(=O)Nc2ccc(Cl)cc2)O1)NC1Cc2ccccc2C1 | -5.66% (inactive) and -5.56% (inactive) |
| CC=Cc1ccc2n(c1=O)C[C@H]1[C@H](CO)[C@@H](C(=O)NCCc3cn(C)cn3)[C@@H]2N1C(=O)CC (mixture of isomers) | 1.45% (inactive) |
| COCC(=O)N1[C@H](CO)[C@H](c2ccccc2C2=CCCCC2)[C@@H]1C#N | -0.454% (inactive) |
| O=C(C[C@H]1CC[C@H]2[C@@H](COC[C@H](O)CN2C(=O)Nc2ccc(Cl)cc2)O1)NCC1CC1 | 7.11% (inactive) |
| COCC(=O)N1CC2(C1)[C@@H](c1ccc(-c3cccc(F)c3)cc1)[C@@H](CO)N2C(=O)COC | -0.178% (inactive) |
| COc1cccc(NC(=O)N(C)C[C@@H]2Oc3ncc(Br)cc3C(=O)N([C@@H](C)CO)C[C@H]2C)c1 | 4.14% (inactive) |
| Cc1ccccc1S(=O)(=O)NCC[C@@H]1CC[C@H](NC(=O)C2CCC2)[C@@H](CO)O1 | 2.36% (inactive) |
| CCCC#Cc1ccc([C@@H]2[C@@H](C#N)N(C(=O)C3CC3)[C@H]2CO)cc1 | -16.8% (inactive) |
| CO[C@@H]1CN(C)C(=O)c2ccc(NC(=O)NC(C)C)cc2OC[C@@H](C)N(C)C[C@H]1C | -0.836% (inactive) |
| COc1ccc2c3c(n(C)c2c1)[C@H](CO)N(Cc1ccccc1)CC31CN(C(=O)c2ccccc2F)C1 | 20.3% (inactive) |
| CO[C@H]1CN(C)C(=O)c2ccc(NC(=O)Nc3ccc4c(c3)OCO4)cc2OC[C@H](C)NC[C@H]1C | -11.3% (inactive) |
| C/C=C/c1ccc([C@H]2[C@@H](CO)N(C(=O)CC)[C@H]2CN(C)C(=O)C2CC2)cc1 | -2.06% (inactive) |
| C[C@H](CO)N1C[C@H](C)[C@@H](CN(C)C(=O)C2CCC2)Oc2cc(C3=CCCCC3)ccc2S1(=O)=O | -7.06% (inactive) |
| O=S(=O)(N[C@H]1CC[C@@H](CCNS(=O)(=O)c2ccccc2Cl)O[C@@H]1CO)c1ccccc1 | -8.16% (inactive) |
